The list is not random: actives were taken first. Their share in the collection is about 19%.
HT1080 IDH1KD tx = qHTS for induction of synthetic lethality in tumor cells producing 2HG: qHTS for the HT-1080-IDH1KD cell line. Potency, µM (top dose mostly 46.1 µM), for inactives: at the top dose activity, negative = toxicity, usual class: cytotoxic. 360,000 tested, 2% active. HT-1080 IDH1 knockdown viability, ATP luminescence, 48 h;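 note: 0% = DMSO wells and -100% = cell-free medium wells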
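Luminescent ATP read-out (CellTiter-Glo, 10 min at room temperature) after 48 h compound exposure at 37 °C gave viability of IDH1-knockdown HT-1080 cells. Activity was normalised to DMSO and cell-free wells, then fitted as concentration-response curves.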
TDP1 cell noCPT = qHTS for Inhibitors of human tyrosyl-DNA phosphodiesterase 1 (TDP1): qHTS in cells in absence of CPT. AID 686978, 2013. DT40 Tdp1-/- hTDP1 cells, no CPT, ATP luminescence, 48 h. 420,000 tested, 15% active. Potency, µM (highest dose often 46.2 µM), for the others: at the top dose activity change, negative = growth inhibition, most hits filed as inhibitors; note: nearly all actives have a fitted effect of over 55% in size
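Luminescent ATP content (CellTiter-Glo) served as the growth readout. Knockout chicken DT40 cells expressing human TDP1 were exposed to compounds without camptothecin for a minimum 48 hr at 37 °C.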
DT40 TDP1 CPT = qHTS for Inhibitors of human tyrosyl-DNA phosphodiesterase 1 (TDP1): qHTS in cells in presence of CPT. 420,000 tested, 12% active. chicken DT40 Tdp1-/-;hTDP1 cells + 20 nM CPT, ATP luminescence, 48 h. AID 686979, 2013. Potency, µM (highest dose often 46.2 µM), inactives show top-dose activity change, negative = growth inhibition, hits mostly inhibitors; note: nearly all actives have a fitted effect of over 55% in size
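Chicken DT40 Tdp1-/- cells stably complemented with human TDP1 were seeded at 400 cells/well in medium containing 20 nM camptothecin, exposed to pin-transferred compounds, and grown at 37 °C for at least 48 hr. Viability was read as ATP luminescence.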
KB-V1 MDR tox = qHTS assay for MDR1-selective chemotherapeutics: Primary screen using the drug-selected MDR subline cells KB-V1. KB-V1 MDR cells viability, CellTiter-Glo, 72 h. Potency, µM (highest dose often 46.1 µM), actives largely listed as cytotoxic. 400,000 tested, 3.4% active; note: nearly all actives have a fitted effect of over 60% in size
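In this primary screen, KB-V1 cells overexpressing P-gp are incubated with library compounds (lowest to highest concentration) for 72 h at 37 degrees C before a luminescent ATP viability read.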
KB-3-1 tox = qHTS assay for MDR1-selective chemotherapeutics: Primary screen using the parental adenocarcinoma cell KB-3-1; AID 1347075, 2019; KB-3-1 viability, CellTiter-Glo ATP luminescence, 72 h; 400,000 tested, 1.4% active; Potency, µM (doses to about 46.1 µM), usual class: cytotoxic; note: nearly all actives have a fitted effect of over 60% in size
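Cytotoxicity measured as CellTiter-Glo luminescence after 72 h at 37 C. Compound titrations were pinned onto drug-naive KB-3-1 parental adenocarcinoma cells grown in DMEM with 10% FBS, and normalized data fitted to concentration-response curves.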
HT1080NT lethal = qHTS for induction of synthetic lethality in tumor cells producing 2HG: qHTS for the HT-1080-NT fibrosarcoma cell line; Potency, µM (doses to about 46.1 µM), inactives show top-dose activity, negative = less viability, usual class: cytotoxic; 360,000 tested, 1.6% active; HT-1080-NT fibrosarcoma viability, CellTiter-Glo ATP luminescence, 48 h;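 note: NT is the 2HG producing partner of a matched IDH1 knockdown line; 0% = DMSO-treated cells and -100% = media-only wells without cells; nearly all actives have a fitted effect of over 55% in size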
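Fibrosarcoma NT cells, 750 per well in 5% FBS RPMI, were exposed to compound for 48 hours. Viability: CellTiter-Glo luminescence.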
* = called active by the depositor; i = inactive; ? = inconclusive; · = not tested or not shown. Calls come from the whole dose curve; as a rule, active = well fitted curve in the direction sought with a large enough effect; inconclusive = small, poorly fitted or top-dose-only effect, or another doubt; inactive = no such curve, though single readings can be large; an effect the other way counts as inactive or inconclusive. Unless noted, % is set by controls: 0 for no effect and ±100 for the full control effect; potency is the fitted concentration of half-maximal effect.

SMILES | HT1080 IDH1KD tx | TDP1 cell noCPT | DT40 TDP1 CPT | KB-V1 MDR tox | KB-3-1 tox | HT1080NT lethal
O=C(c1ccc(-c2ccc(Cl)cc2)o1)N1CCN(S(=O)(=O)c2cccs2)CC1 | -4% | ? | ? | ? | i | -6%
CC(=O)c1cccc(NC(=S)N2CCN(S(=O)(=O)c3ccc(F)cc3)CC2)c1 | -9% | -10% | 23% | i | i | -11%
CCn1nc(C)cc1C(=O)NC1CC(C)(C)Cc2c1cnn2-c1cccc(F)c1 (configuration not stated) | -10% | 16µM* | 21µM* | ? | i | -1%
C[C@]12CCC3c4ccc(O)cc4CCC3C1CC(O)C2O (some centres not stated) | · | 8% | 2% | · | · | ·
O=C(COc1ccccc1C(=O)Nc1cccnc1)Nc1ccc(Br)cc1 | · | ? | ? | i | i | ·
Cc1ccc(C)c(N2CCN(CCCNC(=O)Cn3ncc4c5ccccc5n(C)c4c3=O)CC2)c1 | · | 10µM* | 15µM* | i | i | ·
COc1ccc(O)c(C(=O)c2cnn(C(=O)c3cccc(N(C)C)c3)c2)c1 | -6% | 18µM* | 18µM* | ? | i | -6%
Fc1ccccc1C(NCCc1ccc(Cl)cc1)c1nnc(-c2ccccc2)o1 (configuration not stated) | · | ? | 18µM* | ? | i | ·
COCOc1cccc(CN2CCC2(C)C(=O)Nc2ccc3c(c2)OCO3)c1 (configuration not stated) | 10% | ? | ? | i | i | 0%
CC(C)(C)NC(=O)COC(=O)c1snc(C(=O)NC2CCCCC2)c1N | -16% | -13% | -14% | ? | i | ?
CN(CC(O)CON=C1c2ccccc2-c2ccccc21)S(=O)(=O)c1ccc(Br)cc1 (configuration not stated) | ? | ? | 16µM* | 18µM* | ? | ?
CCOC(=O)C1C(=O)NC(SC)=C(C#N)C1c1ccccc1F (configuration not stated) | 1% | -19% | ? | 15µM* | i | 8%
Cn1c(=O)c2c(nc(CN3CCc4ccccc4C3)n2CCCO)n(C)c1=O | 1% | ? | -15% | ? | i | 3%
COCCOC(=O)C1=C(C)N(Cc2ccccc2)C(=O)NC1c1ccc(OC)cc1 (configuration not stated) | -10% | ? | -26% | 13µM* | i | -17%
Cc1cc2nccc(-c3cccnc3)n2n1 | 18% | -6% | 11% | i | i | -1%
COc1ccc(C(=O)N2CCC(C(=O)c3c(C)cc(C)cc3C)CC2)cc1 | -8% | 23µM* | ? | i | i | -16%
Cn1c(=O)cc(OCC(=O)NC2CCCCC2)c2ccccc21 | -1% | 8% | -3% | i | i | 2%
CC12CCC(c3c1nc1ccccc1[n+]3[O-])C2(C)C (configuration not stated) | 22% | 18µM* | ? | i | i | 21%
CCCS(=O)(=O)NC(=O)C1(C)CCCN(C(=O)c2cc3ccccc3s2)C1 (configuration not stated) | 14% | -1% | -10% | i | i | 20%
COCCOC(=O)c1sc2nc[nH]c(=O)c2c1C | 5% | -8% | -16% | i | i | ?
O=C(CC(Sc1ccc(Br)cc1)C(=O)O)c1ccc(F)cc1 (configuration not stated) | -12% | 4.6µM* | 9.2µM* | i | i | -24%
